Source: PubChem BioAssay AID624296 (National Center for Advancing Translational Sciences (NCATS), 2012)
In all, about 350,000 compounds went through this assay and about 9,900 (2.8%) were called active. Entries that show only a call come without a potency. About 15% were inconclusive and are not listed. Calls come from the whole dose curve; as a rule, active = well fitted activation curve with a large enough effect; inconclusive = small, poorly fitted or top-dose-only effect; inactive = no such curve, though single readings can be large or run the other way. Many of the other results were omitted from the sample, so actives are more common in it than they were.

Assay: A quantitative high throughput screen for small molecules that induce DNA re-replication in MCF 10a normal breast cells. Note: nearly all actives have a fitted effect of over 50% in size.
Conditions: MCF 10A DNA re-replication, Hoechst nuclear intensity, 48 h; series mostly up to 46.1 µM
Excerpt: H Molecular Libraries Probe Production Network [MLPCN]
NIH Chemical Genomics Center [NCGC]
Assay Provider: Melvin DePamphilis, NICHD, NIH
Eukaryotic cells normally restrict genome duplication to once per cell division. When this process is aberrant, DNA re-replication occurs when cells reinitiate DNA replication before the first round of replication is complete. DNA re-replication induces the DNA damage response, arrests cell proliferation, and triggers apoptosis. The cell cycle components cyclin A, Cdt-1, Cdc6 and geminin are critical regulators of this process and their misregulation results in DNA re-replication in normal and cancer cells. To identify compounds that induce re-replication in normal cells, an image-based assay was used to measure DNA content of nuclei, as detected by the fluorescent DNA binding dye, Hoechst. Cell nuclei were imaged by a fluorescence scanning plate imager and compounds that induce DNA re-replication were identified by the increase of nuclei with elevated fluorescence intensity
For screening, 250 cells in 5 uL/well were dispensed into black clear 1536-well plates (Aurora) using a solenoid-based dispenser. Following transfer of 23 nL compound or DMSO vehicle by a pin tool, the plates were incubated 48 hr at 37 C and 5% CO2. After addition of 1 uL/well Hoescht stain, the plates were incubated 40 min at 37 C, 5% CO2 and total intensity of fluorescent objects (nuclei) were enumerated by an Acumen Explorer Ex3 (TTP LabTech) fluorescence scanning plate imager (405 nm excitation, 500-530 nm emission).
Keywords: NIH Roadmap, MLPCN, MLI, MLSMR, qHTS, NCGC, DNA replication, cancer
Potency is the fitted concentration of half-maximal effect.

| Compound | Potency |
| --- | --- |
| CC(C)Cc1nnc(N)s1 | inactive |
| COc1ccc(-c2sc3ccc(OC)cc3c2C#Cc2ccccn2)cc1 | 18.4 µM (active) |
| COCCCNC(=O)/C=C/c1ccc(OCc2c(F)cccc2Cl)cc1 | inactive |
| COc1ccc(C2CC(=O)Nc3cc(C)c(C)cc32)c(OC)c1OC (configuration not stated) | inactive |
| COc1ccc2[nH]c(=O)c(CNc3ccc(C)c(C)c3)cc2c1 | 14.6 µM (active) |
| O=C(Cc1ccc([N+](=O)[O-])cc1)NCCc1ccc2c(c1)OCO2 | inactive |
| CC(C)(C)OC(=O)c1c(N)n(CCCN2CCCC2=O)c2nc3ccccc3nc12 | inactive |
| COc1cc(C(=O)OCc2cc(=O)n3ccsc3n2)ccc1OC(C)C | inactive |
| COc1ccc(CNC(=O)CN2C(=O)c3ccccc3S2(=O)=O)cc1 | inactive |
| C/C(=C\C(=O)c1cccnc1)Nc1ccc(C)c(C)c1 | inactive |
| CCc1nnc(NC(=O)c2cc(S(=O)(=O)N3CCN(CC)CC3)ccc2Cl)s1 | inactive |
| Cc1cc(N/N=C\c2ccc(Br)cc2)nc(-n2nc(C)cc2C)n1 | 18.4 µM (active) |
| Cc1ccccc1-n1c(C)cc(/C=C2\NC(=O)NC2=O)c1C | 25.9 µM (active) |
| O=C(Nc1ccccc1-c1ccccc1)c1ccccc1[N+](=O)[O-] | inactive |
| O=C(NCc1ccccc1)C(=O)NCC1OCCN1S(=O)(=O)c1ccc(Br)cc1 (configuration not stated) | inactive |
| Cc1c(Cl)cnc(NC(=O)COC(=O)C2CCCC2)c1Cl | inactive |
| Cc1ccc(-c2cc(=O)c3ccc(F)cc3[nH]2)cc1 | inactive |
| CC(=O)OCC1(O)CC23CCC4c5ccoc5CCC4(C)C2CCC1C3 (configuration not stated) | inactive |
| O=C(NC1CCCCC1)c1cc([N+](=O)[O-])ccc1N1CCOCC1 | inactive |
| O=C(NNc1ccccc1Cl)C(O)(c1cccc(C(F)(F)F)c1)c1cccc(C(F)(F)F)c1 | 16.4 µM (active) |
| CC(=O)Nc1cccc(-c2cnc3ccccc3n2)c1 | inactive |
| Cc1noc(C)c1NC(=O)Nc1ccc2c(c1)C(=O)N([C@H](C)CO)C[C@H](C)[C@@H](CN(C)C(=O)Nc1ccccc1)O2 | inactive |
| CCc1ccc2c(c1)C1(NN=C(c3ccccc3)S1)C(=O)N2 (configuration not stated) | 18.4 µM (active) |
| CC(=O)NC(=O)c1ccccc1O | inactive |
| O=C1C=C(c2cccc(Br)c2)C[C@@H](c2ccc(F)cc2)C1 | inactive |
| O=C(Nc1nnc(-c2ccccc2)o1)c1cccc(S(=O)(=O)N2CCOCC2)c1 | inactive |

| Compound | Potency |
| --- | --- |
| COC(=O)[C@@]1(C)[C@H]2C(=O)N(Cc3ccccc3)C(=O)[C@H]2[C@H]2CN=C(SCC3CC3)N21 | inactive |
| Cc1ccc(S(=O)(=O)N(C)C2(C)CCS(=O)(=O)C2)cc1 (configuration not stated) | inactive |
| O=C(NCCN1CCOCC1)c1ccc2c(c1)ncn2C1CCCC1 | inactive |
| O=C(OCC(=O)N1CCc2ccccc21)c1ccc([N+](=O)[O-])cc1 | inactive |
| Cc1ccccc1SCC(=O)OCC(=O)N1CC(=O)Nc2ccccc21 | inactive |
| CC(C)(C)OC(=O)C[C@H]1C/C=C\C[C@@H](CC(=O)N[C@H](CO)Cc2ccccc2)C(=O)NC[C@@H](c2ccccc2)OC1=O | inactive |
| CCN(C(=O)CSc1cccc[n+]1[O-])c1ccccc1 | inactive |
| COc1cccc2c1C(=O)c1c(O)c3c(c(O)c1C2=O)CC(O)(C(C)=NNC(=O)c1ccc(Cl)c(Cl)c1)CC3OC1CC(N)C(O)C(C)O1 (configuration not stated) | inactive |
| O=C(Nc1nc2ccc([N+](=O)[O-])cc2s1)c1ccc(S(=O)(=O)N2CCCc3ccccc32)cc1 | 2.59 µM (active) |
| CC(=O)NC1=NN(C(C)=O)C(C)(CCS(=O)(=O)c2ccc(Cl)c(Cl)c2)S1 (configuration not stated) | inactive |
| Cc1ccc(NNC(=O)c2c(F)cccc2Cl)cc1Cl | inactive |
| COc1cccc(CC2(CO)CCN(Cc3cnc(-c4cccc(C)c4)nc3)CC2)c1 | inactive |
| CC(C#N)(NC(=O)CN1CCN(S(=O)(=O)c2cc(C(F)(F)F)ccc2Cl)CC1)C1CC1 (configuration not stated) | inactive |
| CN1C(=O)c2ccc(NC(=O)C3CCCCC3)cc2C1=O | 10.3 µM (active) |
| CN(CC(=O)Nc1ccc(Cl)c(C(F)(F)F)c1)C(=O)CCC(=O)c1ccccc1 | inactive |
| Cc1cc(N2CCN(S(=O)(=O)c3ccc(C)c(C)c3)CC2)c2ccccc2n1 | 10.3 µM (active) |
| O=C(N/N=C/c1cc2c(cc1Br)OCO2)C1COc2ccccc2O1 (configuration not stated) | inactive |
| COCCCNC(=O)CC1C[C@H](C(=O)N2CCCCC2)[C@@]2(CCc3ccccc3)c3[nH]c4ccccc4c3CCN2C1=O (some centres not stated) | inactive |
| CC(=O)OC1CCC2(C)C(=CCC3C4CC(=O)N(O)C(=O)C4(C)CCC32)C1 (configuration not stated) | inactive |
| CN(C)C(=O)CCc1ccc2c3c([nH]c2c1)[C@]1(C)[C@@H](C(=O)N2CCOCC2)C[C@H](CC(=O)NCCc2ccccn2)C(=O)N1CC3 | inactive |
| CCOc1cc(N2CCOCC2)c(OCC)cc1NC(=O)COc1cccc2cccnc12 | 15.8 µM (active) |
| CN(C)C(=O)CCc1ccc2c3c([nH]c2c1)[C@]1(CCc2ccccc2)[C@@H](C(=O)N2CCCCC2)C[C@H](CC(=O)NCCC2=CCCCC2)C(=O)N1CC3 | inactive |
| O=C(CSc1ncn[nH]1)Nc1ccc(Br)cc1Br | inactive |
| CSc1nc(C)cc(SC(C(C)=O)C(=O)Nc2ccccc2)n1 (configuration not stated) | inactive |
| Cc1cccc(C)c1NC(=O)C(Cl)C(=O)c1ccccc1 (configuration not stated) | 18.4 µM (active) |
| CCNc1nc(-c2cc3ccccc3o2)cs1 | inactive |
